Most compounds without a hit are left out; they make up all but 9.2% or so of the library.
SMN2 splice up: increases expression of the SMN2 splice variant; HEK293 SMN2-luciferase splicing reporter, luminescence, 30-36 h; Potency, µM (titrated, usually from 46.1 µM), for inactives: top-dose activity change, positive = activation, most hits filed as activators; hit rate 2.8% among 210,000; AID 1458; note: % of control where 0% means no effect; nearly all actives have a fitted effect of over 55% in size
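HEK293 cells carry an SMN2 […]–luciferase reporter in which exon 7 inclusion puts luciferase in frame. Cells were plated 10-12 h before compound addition, then incubated 30-36 h at 37C. ONE-Glo luminescence was read; sodium butyrate at 4.5 mM final served as control.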
Rab9 promoter act: Rab9 promoter activation. Huh7 Rab9 promoter-luciferase reporter, luminescence, 24 h. AID 485297. Potency, µM (top dose mostly 9.22 µM), for inactives: top-dose activation, negative = inhibition, actives largely listed as activators. hit rate 2.8% among 320,000; note: % of control where 0% means no effect; nearly all actives have a fitted effect of over 60% in size
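Rab9 promoter-driven luciferase in stably transfected Huh7 cells; 1500 cells/well rested 2 h, exposed to compound in DMSO for 24 h at 37 °C, 5% CO2. Luminescence read 10 min after adding luciferase reagent at ambient temperature.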
ELG1 repair inh: blocks ELG1-dependent DNA repair in HEK293T cells. hit rate 2.3% among 330,000. Potency, µM (top dose mostly 46.1 µM), for inactives: top-dose activity change, negative = inhibition, usual class: inhibitors. HEK293T ELG1-luciferase reporter, luminescence, 16 h; DNA damage induced by 5-fluorouridine; note: % is set by controls: 0 for no effect and ±100 for the full control effect; nearly all actives have a fitted effect of over 55% in size
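5-Fluorouridine DNA damage + compound/DMSO, 2,000 cells/well, 16 h, 37 °C/5% CO2. ONE-Glo, 30 min RT, luminescence. Readout = decrease in reporter signal.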
ELG1 genotoxic: genotoxicity induction in ELG1-luciferase HEK293T cells. hit rate 1.3% among 330,000. AID 504466. HEK293T ELG1-luciferase reporter, luminescence, 16 h. Potency, µM (doses to about 46 µM), inactives show at the top dose activity change, positive = activation, usual class: activators; note: % of control where 0% means no effect; nearly all actives have a fitted effect of over 60% in size
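16 hr compound incubation (37 °C, 5% CO2) of HEK293T cells carrying luciferase-tagged ELG1; luciferase then measured by ONE-Glo luminescence after 30 min at RT.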
FLuc counter: firefly luciferase modulation, counter-screen for miR-21 project. P08659. purified FLuc, Km substrates, luminescence inhibition. Potency, µM (series often up to 57.5 µM), without a hit: top-dose activity change, negative = inhibition, hits mostly inhibitors. hit rate 6.9% among 360,000. AID 588342;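 note: plate controls were vehicle for no effect and reference inhibitor for full effect; nearly all actives have a fitted effect of over 55% in size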
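Purified P. pyralis luciferase (10nM final) with 10uM D-luciferin and 10uM ATP (Km levels) in 50mM Tris acetate pH 7.5, 10mM Mg acetate, 0.01% Tween-20, 0.05% BSA; qHTS 6-point titration, ~60 µM downward; luminescence read.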
NPC1 prom act: activates the NPC1 promoter; Huh7 NPC1 promoter luciferase reporter, 24 h; Potency, µM (top dose mostly 9.22 µM), for the others: top-dose activation, most hits filed as activators; hit rate 2.4% among 320,000; AID 485313; note: % of control where 0% means no effect; nearly all actives have a fitted effect of over 60% in size
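Luminescence read-out of NPC1 promoter-driven luciferase in stably transfected Huh7 cells; compounds delivered in DMSO and left 24 h at 37C, 5% CO2, qHTS titration format.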
ELG1 FLuc counter: luciferase inhibition in cell-free luciferin readout for ELG1 hits; Potency, µM (titrated, usually from 46.1 µM), without a hit: at the highest dose activity change, negative = inhibition, usual class: inhibitors; AID 624247; hit rate 3% among 350; shares compounds with ELG1 repair inh; cell-free firefly luciferase luminescence counter-screen, ViewLux; note: % is set by controls: 0 for no effect and ±100 for the full control effect
ELG1 Luc conf: confirmation of human ELG1-dependent DNA repair inhibitors; Potency, µM (series often up to 46.1 µM), without a hit: at the top dose activity change, negative = inhibition, actives largely listed as inhibitors; hit rate 68% among 670; shares compounds with ELG1 repair inh; HEK293T ELG1-luciferase levels, luminescence; cells co-treated with 5-fluorouridine; AID 624248; note: % is set by controls: 0 for no effect and ±100 for the full control effect; nearly all actives have a fitted effect of over 55% in size
Target sequence (Q96QE3 whole entry, looked up): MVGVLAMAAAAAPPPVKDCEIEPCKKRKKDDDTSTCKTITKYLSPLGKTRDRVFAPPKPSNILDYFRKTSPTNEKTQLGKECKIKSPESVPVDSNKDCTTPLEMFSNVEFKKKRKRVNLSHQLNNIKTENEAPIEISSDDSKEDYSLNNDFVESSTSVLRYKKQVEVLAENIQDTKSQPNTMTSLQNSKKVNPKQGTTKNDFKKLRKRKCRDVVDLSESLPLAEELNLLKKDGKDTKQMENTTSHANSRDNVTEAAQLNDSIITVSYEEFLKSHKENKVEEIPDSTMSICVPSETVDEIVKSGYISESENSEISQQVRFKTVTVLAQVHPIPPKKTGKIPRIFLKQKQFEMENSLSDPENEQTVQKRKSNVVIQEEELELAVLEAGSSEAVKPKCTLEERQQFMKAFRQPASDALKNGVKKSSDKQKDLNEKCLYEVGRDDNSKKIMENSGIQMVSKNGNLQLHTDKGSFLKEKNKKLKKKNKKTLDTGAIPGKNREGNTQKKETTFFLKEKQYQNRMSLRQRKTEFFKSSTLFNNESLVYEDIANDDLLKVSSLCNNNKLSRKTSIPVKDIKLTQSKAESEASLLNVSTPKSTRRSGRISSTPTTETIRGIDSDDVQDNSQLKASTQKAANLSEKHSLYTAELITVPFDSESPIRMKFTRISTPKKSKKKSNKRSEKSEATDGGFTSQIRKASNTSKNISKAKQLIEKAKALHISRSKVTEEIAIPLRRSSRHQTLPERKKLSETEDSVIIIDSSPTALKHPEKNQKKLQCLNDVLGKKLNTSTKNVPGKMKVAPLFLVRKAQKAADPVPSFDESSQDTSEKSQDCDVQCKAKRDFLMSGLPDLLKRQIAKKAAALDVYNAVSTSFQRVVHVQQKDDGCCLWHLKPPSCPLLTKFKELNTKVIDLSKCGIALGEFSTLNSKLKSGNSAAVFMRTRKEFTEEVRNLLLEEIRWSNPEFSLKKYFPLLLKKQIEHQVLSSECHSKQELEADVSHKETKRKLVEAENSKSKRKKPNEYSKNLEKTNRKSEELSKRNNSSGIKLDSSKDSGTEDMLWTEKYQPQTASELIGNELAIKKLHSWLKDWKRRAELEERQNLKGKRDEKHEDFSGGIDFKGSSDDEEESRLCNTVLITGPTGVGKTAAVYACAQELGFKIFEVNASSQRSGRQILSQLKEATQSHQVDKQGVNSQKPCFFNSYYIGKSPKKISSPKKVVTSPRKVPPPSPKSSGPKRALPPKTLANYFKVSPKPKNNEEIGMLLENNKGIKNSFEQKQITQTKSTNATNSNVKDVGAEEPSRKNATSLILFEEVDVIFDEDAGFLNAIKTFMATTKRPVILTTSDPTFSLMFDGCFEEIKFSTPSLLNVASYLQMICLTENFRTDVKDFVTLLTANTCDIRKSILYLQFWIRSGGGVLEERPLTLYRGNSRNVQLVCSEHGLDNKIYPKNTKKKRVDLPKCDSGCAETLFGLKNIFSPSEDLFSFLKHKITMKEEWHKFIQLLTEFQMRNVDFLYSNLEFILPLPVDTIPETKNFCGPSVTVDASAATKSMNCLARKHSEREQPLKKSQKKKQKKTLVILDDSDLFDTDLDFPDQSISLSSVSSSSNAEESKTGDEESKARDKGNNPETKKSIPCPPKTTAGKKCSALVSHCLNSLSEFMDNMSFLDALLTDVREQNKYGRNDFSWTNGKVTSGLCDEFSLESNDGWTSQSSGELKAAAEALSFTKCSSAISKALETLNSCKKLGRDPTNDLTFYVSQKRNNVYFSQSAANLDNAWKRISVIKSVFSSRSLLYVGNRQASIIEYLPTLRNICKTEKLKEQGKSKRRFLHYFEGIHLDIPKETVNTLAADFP
ELG1-Luc MMS: confirmation of human ELG1 repair inhibitors, MMS stimulated; Potency, µM (series often up to 46.1 µM), without a hit: at the highest dose activity change, negative = inhibition, actives largely listed as inhibitors; HEK293T luciferase-tagged ELG1 level, MMS stimulated; shares compounds with ELG1 repair inh; hit rate 53% among 670; note: % is set by controls: 0 for no effect and ±100 for the full control effect; nearly all actives have a fitted effect of over 60% in size
ELG1 5-FU: confirmation of ELG1 repair inhibitors: viability with 5FU; shares compounds with ELG1 repair inh; 670 tested, under 10 active; AID 624250; cell viability with 5-FU, ELG1-dependent repair; Potency, µM (series often up to 46.1 µM), without a hit: at the highest dose activity change, negative = viability loss, hits mostly cytotoxic;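 note: ELG1-luc HEK293T cells cotreated with 5-fluorouridine at 10 µM final; viability measured 16 h after compound addition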
ELG1 MMS viab: confirmation of ELG1 repair inhibitors: viability with MMS; shares compounds with ELG1 repair inh; Cell viability with MMS, ELG1-dependent DNA repair; Potency, µM (series often up to 46.1 µM), for the others: at the top dose activity change, negative = viability loss, actives largely listed as cytotoxic; hit rate 33% among 670; AID 624251;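 note: ELG1-luc HEK293T cells co-treated with 10 µM MMS; viability read 16 h after compound addition; % is set by controls: 0 for no effect and ±100 for the full control effect; nearly all actives have a fitted effect of over 60% in size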
ELG1 unstim viab: unstimulated viability counter-screen for ELG1 repair hits; shares compounds with ELG1 repair inh; hit rate 8% among 900; Potency, µM (titrated, usually from 45.9 µM), inactives show top-dose activity change, negative = loss of viability, usual class: cytotoxic; cell viability counter-screen, unstimulated, luminescence;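 note: compound exposure lasted 16 hours before reading; % is set by controls: 0 for no effect and ±100 for the full control effect; nearly all actives have a fitted effect of over 55% in size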
FLuc biochem: inhibits purified firefly luciferase, counter-screen for ELG1 hits | hit rate 10% among 350 | AID 624253 | shares compounds with ELG1 repair inh | purified firefly luciferase, luminescence counter-screen | Potency, µM (doses to about 57.5 µM), inactives show at the highest dose activity, negative = inhibition, actives largely listed as inhibitors; note: % is set by controls: 0 for no effect and ±100 for the full control effect
* marks the source's active call; other numbers are inactive results; ? = inconclusive; . = no result shown; [ ] = remark or other dose. Calls come from the whole dose curve; as a rule, active = well fitted curve in the direction sought with a large enough effect; inconclusive = small, poorly fitted or top-dose-only effect, or another doubt; inactive = no such curve, though single readings can be large; an effect the other way counts as inactive or inconclusive. Potency is the fitted concentration of half-maximal effect.

SMILES	SMN2 splice up	Rab9 promoter act	ELG1 repair inh	ELG1 genotoxic	FLuc counter	NPC1 prom act	ELG1 Luc conf	ELG1-Luc MMS	ELG1 5-FU	ELG1 MMS viab	ELG1 unstim viab	others
CC(=O)c1c(C)n(C2CCCCC2)c2ccc(O)cc12	-10.2%	-8.9%	?	-15.3%	-1.5%	18.3%	1.25µM*	?	1.3%	8.9%	?
COc1cc(CN=C(C)c2c(O)n(C3CCCCC3)c(=O)[nH]c2=O)cc(OC)c1	.	-4.0%	?	-8.8%	0.5%	-2.5%	.	.	.	.	.
COc1ccc2c(c1)[nH]c1c(C)nccc12	-25.4%	-2.8%	2µM*	.	-1.4%	1.6%	2.81µM*	11.2µM*	9.3%	?	-14.3%
O=C(Nc1cccc(C(F)(F)F)c1)C1CCCN1S(=O)(=O)c1cccc2nsnc12 (stereo unspecified)	-62.1%	.	.	.	-1.0%	.	.	.	.	.	.
CC[C@]1(OC(=O)CN)C(=O)OCc2c1cc1n(c2=O)Cc2cc3ccccc3nc2-1	-30.4%[9.22 µM]	.	.	.	.	.	.	.	.	.	.
O=P(O)(O)CCP(=O)(O)O	-15.9%[9.22 µM]	.	.	.	.	.	.	.	.	.	.
C[C@@H]1O[C@@H](O[C@H]2C[C@@H](O)[C@]3(CO)[C@@H]4C(CC[C@]3(O)C2)[C@@]2(O)CC[C@H]([C@@H]3COC(=O)C3)[C@@]2(C)C[C@H]4O)[C@H](O)[C@H](O)[C@H]1O (stereo partly specified)	.	-43.4%[46.1 µM]	.	.	.	-34.2%[46.1 µM]	.	.	.	.	.
Cc1nccc2c1[nH]c1ccc(Br)cc12	.	-1.9%	-7.1%	0.2%	0.6%	-1.1%	.	.	.	.	.
CNC(=O)Oc1ccccc1OC(C)C	-3.2%	.	.	.	.	.	.	.	.	.	.
CCC(C)C(NC(=O)CCCNC(=O)CCC(=O)OC1O[C@H]2OC3(C)CC[C@H]4[C@H](C)CCC(C1C)C24OO3)C(=O)O (stereo partly specified)	.	-19.5%	0.58µM*	-9.1%	-2.0%	-22.4%	?	?	-5.8%	-3.7%	?	ELG1 FLuc counter=-12.2%;FLuc biochem=-2.6%
CC(=O)Nc1ccc(S(=O)(=O)N(C)CCOCc2ccccc2)cc1	-16.5%	-7.5%	?	-1.4%	1.6%	-0.4%	.	.	.	.	.
CC(=O)OC[C@]12CCC(C)=C[C@H]1O[C@@H]1[C@H](O)[C@@H](OC(C)=O)[C@@]2(C)[C@]12CO2	.	-43.9%	0.0183µM*	-13.2%	-2.5%	-52.6%	0.0281µM*	0.0177µM*	-0.2%	0.0445µM*	?	ELG1 FLuc counter=?;FLuc biochem=-5.2%
CN(C)CCCc1c[nH]c2ccccc12	-17.1%[9.22 µM]	.	.	.	.	.	.	.	.	.	.
Cc1ccc(NP(=O)(Oc2ccccc2F)Oc2ccccc2F)cc1C	-85.4%	-1.3%	?	-2.8%	5.6%	-0.8%	.	.	.	.	.
C[C@@H]1O[C@@H](O[C@H]2C[C@@H](O)[C@]3(CO)[C@H]4[C@H](O)C[C@]5(C)[C@@H](C6COC(=O)C6)CC[C@]5(O)[C@@H]4CC[C@]3(O)C2)[C@H](O)[C@H](O)[C@H]1O (stereo partly specified)	0.794µM*	-36.8%	1.46µM*	-21.9%	5.1%	-45.5%	2.5µM*	1.58µM*	?	3.15µM*	?	ELG1 FLuc counter=?;FLuc biochem=3.0%
Cl/C=C/CCl	-12.0%	.	.	.	.	.	.	.	.	.	.
CCC1OC2(C)C(O)C(/C=C/C=C/C=C/c3oc(=O)cc(OC)c3C)OC1(C)C2OC(C)=O (stereo unspecified)	.	.	.	.	.	.	2.23µM*	0.199µM*	-0.5%	0.158µM*	?	ELG1 FLuc counter=?;FLuc biochem=-9.5%
CC(C)(C)OC(=O)NCc1ccc(CNC(=O)c2nc[nH]c2C(=O)NCc2ccc(CNC(=O)OC(C)(C)C)cc2)cc1	.	.	2.91µM*	-7.4%	.	.	4.99µM*	?	6.9%	9.2%	?
CCOC(=O)c1cccc(NS(=O)(=O)c2ccc(NC(C)=O)cc2)c1	-48.1%	-15.5%	4.61µM*	-19.5%	-0.3%	0.9%	12.5µM*	9.96µM*	-9.2%	11.2µM*	?
CC[C@@H]1/C=C/C=C/C[C@H](C)[C@@H](O)[C@](C)(O)C(=O)[C@H](C)[C@@H](O)[C@H](C)C(=O)[C@H](C)[C@@H](O)[C@H](C)/C=C/C(=O)O[C@H]2[C@@H](C)[C@@H](CC1)O[C@@]1(CC[C@@H](C)[C@@H](C[C@H](C)O)O1)[C@@H]2C	-39.8%	.	.	.	.	.	7.06µM*	0.0112µM*	?	0.0112µM*	0.0281µM*	ELG1 FLuc counter=?;FLuc biochem=-1.8%
COc1ccccc1OP(=O)(Nc1cccnc1)Oc1ccccc1OC	17.8%	-8.5%	2.31µM*	-9.6%	-1.4%	0.5%	11.2µM*	7.91µM*	8.4%	-16.1%	?
CCCSc1ccc2nc(NC(=O)OC)[nH]c2c1	?	17.1%	?	-1.3%	3.01µM*	23.7%	.	.	.	.	-2.6%
Cc1cccc(N2CCN(C(=O)c3ccc(CNc4c(N5CCC(C)CC5)c(=O)c4=O)cc3)CC2)c1C	-41.4%	1.3%	?	-9.6%	?	-6.4%	.	.	.	.	.
CC(=O)C(Sc1ncnc2c1nnn2-c1ccc(F)cc1)C(=O)N(C)C (stereo unspecified)	?	28.2%	?	5.5%	?	-2.8%	.	.	.	.	.
C=CC(=O)OCC(C)C	10.1%	.	.	.	.	.	.	.	.	.	.
